Screens as filed in PubChem BioAssay.
HSP90 refold inh: HSP90 inhibitors, primary screen, cell lysate, luminescence; Rabbit reticulocyte lysate, luciferase refolding luminescence, 3 h; inhibition, % at 5.6 µM; AID 1789, 2009; hit rate 0.91% among 290,000;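 active = inhibition above the screen-wide mean plus 3 SD, computed separately per campaign, cut at about 16% in these data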;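 also: 0% = DMSO wells and 100% = 60 µM geldanamycin wells; inhibitors lower the luminescence because luciferase stays unfolded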
TROY NFkB inh: inhibitors of TROY-driven NF-kB signaling, primary screen, Q293 LMP1-TROYcd cells, NF-kB luciferase, uHTS; hit rate 0.98% among 360,000; Q293 LMP1-TROYcd NF-kB luciferase reporter, 4 h; inhibition, % at 10 µM;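 active = compounds whose plate-normalised and pattern-corrected inhibition of the luciferase reporter signal at the single screening dose is 50% or more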
TWEAK Fn14 block: inhibitors of TWEAK-Fn14 signaling, primary screen, luciferase reporter cells, uHTS | TWEAK-stimulated Fn14 reporter cells, luciferase luminescence, 8 h | inhibition, % at 10 µM | hit rate 2% among 360,000 | AID 1159606, 2016; in the data active = inhibition above about 50%
TRAIL sens C8: viability loss with TRAIL in NB7+C8 cells, primary screen, TRAIL sensitizer project, cell-based, ATPlite luminescence. hit rate 1% among 360,000. inhibition (viability loss, TRAIL sensitization), % at 10 µM;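 active = compounds causing at least 50% loss of cell viability in the single-dose screen, relative to plate controls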
aSyn UTR inh: MLPCN primary screen, SNCA 5' untranslated region; alpha-synuclein 5'UTR reporter, inhibitor activity; inhibition, % (tested at 7.5 µM); hit rate 0.82% among 300,000; in the data active = inhibition above about 60%; inconclusive = no clear call, values can overlap the other calls;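 also: H4 neuroglioblastoma cells stably carrying SNCA 5'UTR luciferase fusion; 0% = DMSO wells and 100% = positive control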
HIF-2a block: HIF-2a reporter inhibitors, primary screen, luminescence, 786-0 RCC cells; inhibition, % at 18.8 µM; hit rate 0.72% among 360,000; 786-0 RCC cells HIF-2a reporter, luciferase luminescence, overnight; AID 624352, 2012;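 active = inhibition of the luminescence signal of 40% or more relative to plate controls, in a single-dose primary screen at 18.75 µM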
HSP90 confirm: HSP90 inhibitors, confirmation, cell lysate, luminescence; shares compounds with HSP90 refold inh; rabbit reticulocyte lysate, luciferase refolding luminescence, 3 h; inhibition, % at 5.9 µM; hit rate 64% among 2,300; AID 1846, 2009; in the data active = inhibition above about 18%;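 also: 0% = vehicle wells and 100% = reference inhibitor wells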
luciferase ctr: firefly luciferase inhibitors, HSP90 counter-screen, confirmation, artefact control for HSP90 inhibitor project, biochemical, luminescence, triplicate. hit rate 48% among 2,300. shares compounds with HSP90 refold inh. inhibition, % at 5.9 µM. purified native firefly luciferase;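 active = inhibition above the mean inhibition of all tested sample wells plus 3 SD, cut at about 10% in these data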;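 also: 0% = DMSO with luciferase and 100% = wells lacking luciferase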
Target sequence (P08659 whole entry, looked up): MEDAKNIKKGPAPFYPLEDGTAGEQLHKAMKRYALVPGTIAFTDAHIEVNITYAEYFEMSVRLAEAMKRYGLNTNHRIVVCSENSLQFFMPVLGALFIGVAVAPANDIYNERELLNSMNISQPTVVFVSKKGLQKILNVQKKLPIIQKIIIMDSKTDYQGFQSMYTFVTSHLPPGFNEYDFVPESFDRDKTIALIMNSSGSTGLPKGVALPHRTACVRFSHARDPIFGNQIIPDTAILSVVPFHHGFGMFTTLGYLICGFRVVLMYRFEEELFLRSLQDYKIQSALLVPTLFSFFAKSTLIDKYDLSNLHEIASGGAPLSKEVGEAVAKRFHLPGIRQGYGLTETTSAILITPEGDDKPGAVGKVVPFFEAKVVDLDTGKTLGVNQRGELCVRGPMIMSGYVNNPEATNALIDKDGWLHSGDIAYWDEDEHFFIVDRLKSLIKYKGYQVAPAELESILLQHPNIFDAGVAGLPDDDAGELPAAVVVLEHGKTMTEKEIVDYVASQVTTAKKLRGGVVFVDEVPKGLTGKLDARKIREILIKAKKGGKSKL
Active calls of the source: *; ? = inconclusive; . = not tested or not shown. This is a sample that favours compounds with a hit; in the whole collection about 3.9% have one here.

SMILES	HSP90 refold inh	TROY NFkB inh	TWEAK Fn14 block	TRAIL sens C8	aSyn UTR inh	HIF-2a block	HSP90 confirm	luciferase ctr
COC(=O)N1C(=O)[C@](CC(C)C)(c2ccccc2)N1C(=O)OC	-3	2	35	17	-5	25	.	.
O=C(O)c1cc(N/N=C/C(Cl)=C/c2ccccc2)ccc1Cl	48*	-80	8	17	15	29	89*	80*
COc1ccc(C(=O)NCCn2cc(SCC(=O)NCC3CCCO3)c3ccccc32)cc1 (stereo not drawn)	29*	59*	84*	0	-26	-29	15	3
COc1ccc(C(=O)O/N=C(\N)c2ccccc2)cc1	25*	42	82*	85*	-82	-189	43*	79*
CCn1cc(/C=C(\NC(=O)c2ccccc2OC)C(=O)N2CCOCC2)c2ccccc21	.	8	-1	-9	.	14	.	.
Cc1nc(N/N=C/c2ccccn2)sc1C	80*	.	.	.	.	.	90*	86*
Cc1ccc(NC(=O)c2ccc(OCC3CCCO3)cc2)cc1Cl (stereo not drawn)	.	-19	4	20	.	-248	.	.
O=C(C1=C[C@H](c2csc3ccccc23)C[C@H](OCCCCO)O1)N1CCN(Cc2ccc3c(c2)OCO3)CC1	19*	4	6	-16	38	13	-6	-13
CCOc1ccc(CNC(=O)CN2C(=O)CSc3ccc(S(=O)(=O)N4CCOCC4)cc32)cc1	.	-9	-7	14	.	-3	.	.
COc1ccccc1OCC(=O)Nc1ccccn1	70*	-16	34	26	9	-56	20*	3
CCN1CCN(c2ncnc3c2cnn3-c2ccc(Cl)cc2)CC1	.	41	9	3	-63	-250	.	.
COCCn1c(C)cc(C(=O)COC(=O)c2ccc3ncsc3c2)c1C	3	-9	0	4	-151	-94	.	.
CCCC(C)(C)C(=O)N1CCC1(C)C(=O)NS(=O)(=O)c1cccc(Cl)c1 (stereo not drawn)	.	-7	-5	0	.	6	.	.
O=C1C=CC(c2c[nH]c3ccccc23)CC1 (stereo not drawn)	.	-6	8	4	.	18	.	.
CCOc1ccc(CCNC(=O)C2CCN(c3nn4c(=O)cc(C)nc4s3)CC2)cc1	18*	19	-12	32	.	20	-9	-12
Cc1cccc(C)c1OCC(=O)Nc1cccc(C(=O)O)c1	23*	-60	-14	2	-22	-32	36*	30*
CCOC(=O)c1ccc(-c2c(-c3ccc4c(c3)OCO4)noc2C)cc1F	17*	1	-11	15	25	3	2	-6
Cc1c(N=Cc2nc3ccccc3n2C)c(=O)n(-c2ccccc2)n1C	32*	64*	62*	-13	0	-10	37*	26*
Cc1cnc(NC(=O)c2cc3c(s2)CCCC3)s1	43*	57*	86*	92*	65*	-13	66*	64*
C=CCOc1ccc(C(=O)/C=C2/C(=O)Nc3ccccc32)cc1	-2	-23	-2	40	-42	5	.	.
O=C(NC(=S)Nc1cccc2c(O)cccc12)c1ccccc1[N+](=O)[O-]	35*	-11	12	-11	18	22	9	4
C[C@H]1CN([C@@H](C)CO)C(=O)Cc2cc(NS(C)(=O)=O)ccc2O[C@@H]1CN(C)Cc1ccc(Cl)c(Cl)c1	.	4	-36	3	.	6	.	.
COc1ccc(NC(=O)c2cccnc2)cc1	23*	-2	4	3	-43	-77	-8	-9
Cc1c(Cl)cccc1NC(=O)CCCn1cnc([N+](=O)[O-])n1	18*	-21	1	0	5	14	2	-4
Cc1cc2ccccc2c(=O)n1CC(=O)NCC(=O)N(C)C1CCCCC1	28*	9	12	-8	-1	2	-7	-10
SMILES	HSP90 refold inh	TROY NFkB inh	TWEAK Fn14 block	TRAIL sens C8	aSyn UTR inh	HIF-2a block	HSP90 confirm	luciferase ctr
CCC(C)NC(=O)c1nc2c(nnn2Cc2ccccc2Cl)c(=O)[nH]1 (stereo not drawn)	-1	20	7	-14	29	28	.	.
COc1ccccc1-c1csc(C(C)(NC(C)=O)c2ccccc2)n1 (stereo not drawn)	.	-18	-15	20	.	-20	.	.
O=C(c1ccccc1)C(c1ccccc1)c1ccccc1	.	0	15	20	-10	-3	.	.
O=C(NCCc1cccc(Cl)c1)c1ccc2c(c1)OCO2	20*	13	42	57*	-15	-86	40*	29*
CCCCCCn1cc(CN2CC(N3CCN(CCN(C)C)CC3)CS2(=O)=O)nn1 (stereo not drawn)	.	-6	12	5	.	22	.	.
Cc1[nH]n(-c2ccccc2)c(=O)c1C(c1ccc(O)c([N+](=O)[O-])c1)c1c(C)[nH]n(-c2ccccc2)c1=O	26*	-38	-12	-1	13	14	-3	-3
CCOc1cccc2sc(N(CCCN(C)C)C(=O)c3ccc(S(=O)(=O)N(C)c4ccccc4)cc3)nc12	4	-1	0	7	4	6	.	.
Cc1nc(NC(=O)/C=C/c2ccccc2)sc1C(=O)Nc1ccccc1Cl	27*	20	43	-3	-16	-17	54*	-19
O=C(Cn1c(=O)n(Cc2ccc(F)cc2)c(=O)c2ccccc21)NCC1CCCO1 (stereo not drawn)	18*	12	2	-28	2	10	-7	-11
CCNS(=O)(=O)c1ccc2nc(NC(=O)c3cccnc3)sc2c1	29*	-31	7	8	-33	-54	3	-2
O=C(O)c1ccc(COc2ccc3c(c2)CCC3)cc1	49*	-24	39	-1	-10	-20	63*	17*
Cc1ccc(S(=O)(=O)N(C)C[C@@H]2Oc3ccc(NC(=O)Cn4cnnn4)cc3C(=O)N([C@@H](C)CO)C[C@H]2C)cc1	.	1	4	0	.	4	.	.
Cc1ccc(OCc2ccc(C(=O)O)o2)c([N+](=O)[O-])c1	20*	-23	33	6	-16	-2	44*	-4
CCOC(=O)CC(=O)CSc1nc(-c2cccnc2)ccc1C#N	-1	-47	-44	8	-36	-186	.	.
